Source: PubChem (National Center for Advancing Translational Sciences (NCATS))
CCT modulator: High-Throughput Screening for Modulators of Cytosolic Chaperonin Activity. purified chaperonin ATPase assay, HTRF ADP detection, 30 min. activity change, % (no concentration beside the values), hits read low. actives 0.3% (n = 360,000). AID 651819, 2012; in the data active = activity change below about -30%; also: % is scaled to controls: 0 for no effect and ±100 for the full control effect
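First, chaperonin was dispensed at 40 nM or 20 nM final depending on batch activity. Next, compounds were pinned at 76 uM and ATP added at 10 uM. After 30 min at 37 °C, ADP detection reagents ran 30 min at ambient temperature.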
Rango release inh: qHTS Assay for Inhibitors of RanGTP induced Rango (Ran-regulated importin-beta cargo) - Importin beta complex dissociation; AID 540253, 2011; Biochemical FRET Rango-importin beta, RanGTP-induced dissociation; Potency, µM (top dose mostly 46.1 µM), inactives show at the highest dose activity change, negative = inhibition; Snurportin-1 (Homo sapiens) + GTP-binding nuclear protein Ran (Homo sapiens) + Importin …; actives 0.071% (n = 340,000); also: potency is read from the fitted curve at half-maximal effect; % of control where 0% means no effect; nearly all actives have a fitted effect of over 45% in size
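Two FRET readings bracket the reaction: one 5 min after compound meets Rango–importin beta, another 45 min after RanGTP-RCC1 (0.6 uM Ran, 0.2 uM RCC1, 2 mM GTP) is added. Only the second defines inhibition.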
Mm-Cpn inhibitor: Inhibitors of TCP-1 ring complex (TRiC) of Methanococcus maripaludis (MmCpn): qHTS | Chaperonin Mm-Cpn (Methanococcus maripaludis) | purified Mm-Cpn ATPase, ADP Transcreener TR-FRET | Potency, µM (doses to about 76.9 µM), inactives show at the highest dose activity, negative = inhibition, usual class: inhibitors | actives 0.031% (n = 330,000) | AID 504842, 2011; active = well fitted inhibition curve with a large enough effect; inconclusive = small, poorly fitted or top-dose-only effect; also: potency is read from the fitted curve at half-maximal effect; % is scaled to controls: 0 for no effect and ±100 for the full control effect; nearly all actives have a fitted effect of over 80% in size
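Quantitative HTS used 25 nM Mm-CPN and 10 uM ATP in magnesium/KCl Tris buffer, pH 7.4, with 1 mM DTT. Hydrolysis ran 30 min at 37°C; ADP was read by HTRF.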
KCNH2 3.1 block: qHTS for Inhibitors of KCHN2 3.1: Mutant qHTS; Potassium voltage-gated channel subfamily H member 2, brain isoform KCNH2 3.1 (human); U2OS KCNH2 3.1, thallium flux FluxOr; stronger effect = lower value; activity change, % (tested at about 1.8 µM); actives 0.95% (n = 340,000);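 active = maximum activity change below -70%; inconclusive = maximum activity change from -70% to -50%; inactive = maximum activity change above -50%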;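 also: thallium influx rate constant from kinetic fluorescence after stimulation buffer; % is scaled to controls: 0 for no effect and ±100 for the full control effect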
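Steps: virus added to U2OS suspension (4 h, RT, dark); medium with 10% FBS added, cells plated, 37 C overnight; FluxOr/Red40 loading buffer 45 min RT; stimulation buffer, 2 min kinetic read; rate constant normalized.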
Rango-impB inh: qHTS Assay for Inhibitors of Rango (Ran-regulated importin-beta cargo) - Importin beta complex formation; Rango CFP/YFP FRET sensor + importin beta, 45 min; Potency, µM (series often up to 92.2 µM), for the others: at the top dose inhibition of complex formation; actives 0.031% (n = 340,000); AID 540263, 2011;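 also: potency is read from the fitted curve at half-maximal effect; 0% = DMSO wells and 100% = buffer wells lacking importin beta; nearly all actives have a fitted effect of over 15% in size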
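FRET biosensor (snurportin 1 IBB flanked by EYFP and cerulean), 50 nM, with compound 5 min, then 0.125 microM importin beta in PBS, 1 mM DTT, 0.02% Tween-20, 0.1% BSA. CFP/YFP ratio read after 45 min at room temperature; pre-read flags interference.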
KCNH2 WT inh: qHTS for Inhibitors of KCHN2 3.1: Wildtype qHTS | U2OS, BacMam KCNH2, thallium flux FluxOr; stronger effect = lower value | AID 720551, 2013 | Voltage-gated inwardly rectifying potassium channel KCNH2 (Homo sapiens), Q12809 | activity change, % at 1.84 µM | actives 0.37% (n = 340,000);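 active = maximum activity change below -70%; inconclusive = maximum activity change between -70% and -50%; inactive = maximum activity change above -50%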; also: % is scaled to controls: 0 for no effect and ±100 for the full control effect
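U2OS cells were transduced with wild-type KCNH2 virus (2.03 x 10^8 / mL) for 4 h at room temperature, then cultured overnight at 37 C. Thallium flux was read with FluxOr dye. Rate constants were normalized to DMSO controls.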
* marks the source's active call; other numbers are inactive results; ? = inconclusive; nt = not tested or not shown; [ ] = remark or other dose. Hits are enriched below; roughly 1.4% of the tested compounds scored in any of these assays. Unless noted, calls follow the shape of the full dose curve.

SMILES | CCT modulator | Rango release inh | Mm-Cpn inhibitor | KCNH2 3.1 block | Rango-impB inh | KCNH2 WT inh
COc1ccccc1C1CC(c2ccco2)=NN1c1ccccc1 (centres undefined) | -4 | 16µM* | -7% | -7 | ? | 47
COc1ccc2sc(-c3ccccc3OC)c(-c3ccc(O)cc3)c2c1 | -1 | -2% | -28% | nt | 1% | nt
CCOc1ccc(CCNC(=O)Cn2nc(C)n3cccc3c2=O)cc1OCC | -2 | ? | 1% | -20 | 0% | -6
CN(CCc1ccccc1)C(=O)CC1C(=O)NCCN1Cc1ccccn1 (centres undefined) | 1 | nt | nt | -5 | nt | -2
O=C(Nc1ccccc1N1CCOCC1)c1ccc(Cl)nc1 | -1 | 5% | 0% | -105* | 1% | 2
Cc1cc(C[n+]2ncsc2N)c2ncccc2c1 | -1 | 7% | -5% | -9 | 4% | 0
CCOc1ccc2nc(N(CCN(CC)CC)C(=O)/C=C/c3cccs3)sc2c1 | 0 | -22% | 0% | -80* | ? | ?
O=C1CCN(Cc2ccc(O)cc2)CCN1[C@H](CO)c1ccccc1 | -2 | -21% | -1% | -118* | 2% | -3
COC(=O)C(O)(NC(=O)NC(C)=O)C(F)(F)F (centres undefined) | -56* | -4% | -2% | -16 | 0% | -6
CSCC[C@H](NC(=O)c1ccc2c(c1)OCO2)c1nnc2ccccn12 | 0 | -12% | 1% | -13 | 5% | 0
O=C(O)CNC(=O)c1ccc(NC(=O)/C(=C/c2ccccc2)NC(=O)c2ccco2)cc1 | -1 | -10% | 1% | -2 | 1% | 2
CC1=C(C(=O)OCC2CCCO2)C(c2ccc(C)cc2)C2=C(CC(C)(C)CC2=O)N1 (centres undefined) | -1 | -27% | 0% | -8 | ? | -3
CC1CCN(C(=O)c2ccccc2SCC(=O)NCC2CCCCC2)CC1 | -3 | -1% | 1% | -1 | 0% | -31
Cn1cc(CNCc2cn(C)nc2-c2ccc(C3CCCCC3)cc2)cn1 | -10 | 0% | -1% | 13 | 3% | 27
COc1ccc(CNC(=O)CN(Cc2ccccc2F)C(=O)c2csnn2)cc1 | -2 | 8% | -5% | -2 | 1% | -5
CN(C(=O)CSc1nc(N)nn1-c1ccccc1)c1ccccc1 | -70* | 7% | -1% | 22 | -2% | 1
Cc1cccc(-c2nc(CN3CCCC(C(=O)NC4CCCC4)C3)c(C)o2)c1 (centres undefined) | 1 | -7% | 1% | -82* | -1% | 38
O=C1c2[nH]nc(-c3ccccc3O)c2C(c2cccc(Cl)c2)N1CC1CCCO1 (centres undefined) | 0 | 2% | 1% | -191* | 1% | -137*
O=C(COC(=O)c1ccccc1Nc1ccccc1)c1ccccc1 | -2 | 5% | -1% | 6 | -2% | -269*
CCN1CCC(N2CCN(c3ccc(Cl)cc3)CC2)CC1 | 0 | -16% | -6% | 16 | ? | 16
CCC(=O)Nc1ccc(Nc2ccccc2)cc1 | 0 | -11% | -3% | 2 | -3% | -82*
COc1ccc([C@]23Cc4cc(OC)c(OC)cc4C(O2)c2c(cc(C)oc2=O)O3)cc1 | nt | nt | 1%[15.4 µM] | nt | nt | nt
Cc1ccc(Nc2nc(N)nc(CSc3nc4ccccc4s3)n2)cc1 | 2 | 12% | 0% | -72* | -6% | -3
CNC(=O)CSc1nnc(-c2ccco2)n1-c1ccc(C)cc1 | 2 | -13% | 0% | 16 | -2% | 0
Cc1ccc(C(=O)NCc2ccc3c(c2)OCO3)cc1S(=O)(=O)N1CCOCC1 | 0 | 0% | 1% | 10 | 3% | 6
SMILES | CCT modulator | Rango release inh | Mm-Cpn inhibitor | KCNH2 3.1 block | Rango-impB inh | KCNH2 WT inh
O=C(Cc1cc(=O)[nH]c(=O)[nH]1)NCc1ccccc1 | -2 | -3% | 1% | 5 | ? | 10
COc1ccc(-c2c[n+]3c4n2CCCCC4=C(c2ccc(Br)cc2)C3)cc1 | 0 | ? | -2% | -169* | ? | 17
CC(C)(C)NC(=O)C1(C)CCC(=O)N1CC(F)(F)F (centres undefined) | -1 | nt | nt | nt | nt | nt
O=[N+]([O-])c1ccc(/C=N/N2CCN(Cc3ccccc3)CC2)cc1 | -105* | -5% | 1% | -80* | 2% | -9
Cc1ccc(C(=O)Nn2cnc3scc(-c4cccs4)c3c2=O)c(O)c1 | -47* | 18% | 0% | 17 | -7% | -11
CC1=C(C(=O)N2CCOCC2)C(c2ccc(C)cc2)NC(=S)N1 (centres undefined) | 2 | 6% | 2% | nt | -4% | -19
CC1CCN(S(=O)(=O)c2ccc(C(=O)NC3CCS(=O)(=O)C3)cc2)CC1 (centres undefined) | -1 | 11% | 1% | -79* | 0% | -3
O=C(Nc1ccc(Br)cc1)/C(=C/c1cccc([N+](=O)[O-])c1)NC(=O)C1CCCCC1 | 3 | 15% | 1% | -90* | 0% | -97*
c1ccc(OCCN2CCN(C(c3ccccc3)c3ccccc3)CC2)cc1 | -1 | 2% | 1% | -96* | 0% | -43
CC(C)C[C@H](NC(=O)c1nc[nH]c1C(=O)N1CCNCC1)C(=O)OCc1ccccc1 | -1 | 19% | -2% | -5 | -2% | -12
CCOc1ccc(N(CC(=O)NC2CCCC2)C(=O)CCC(=O)Nc2nccs2)cc1 | 0 | 11% | 1% | 10 | 3% | 5
Cc1cc(S(=O)(=O)Nc2cccnc2)c(C)s1 | 0 | 20% | 1% | -72* | 0% | 3
Nc1ccc2ncccc2c1 | -1 | 1% | 0% | -118* | 0% | 2
O=C(CSc1nc2ccccc2c(=O)n1-c1ccc(F)cc1F)c1c[nH]c2ccccc12 | -1 | -8% | -4% | 0 | 1% | -122*
COc1ccc(CCNC(=O)c2ccc(N3CCCC3=O)cc2)cc1OC | -32* | 17% | -1% | 6 | 7% | -23
COC(=O)c1c(-c2ccc(S(C)(=O)=O)cc2)sc2cc(OC)ccc12 | 1 | 20% | 35µM* | 18 | 0% | -3
